# Calls of active or inactive are those of the source.
# What was measured:
# [1] = small molecules captured by biotinylated probe aFSTL3 – biochemical, small-molecule microarray, fluorescence 635/667, stem cell growth factor project, primary screen (AID 1064); conditions: higher = more signal;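 note: measures binding of the biotinylated anti-FSTL3 antibody to printed compounds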
# [2] = binders from COS7 lysate, DM2A8 probe, primary screen, torsin A project, cell lysate, small-molecule microarray, fluorescence 635/667 (AID 1065); conditions: higher = more signal, COS7 lysate expressing mutant human TOR1A
# [3] = small molecules captured by biotinylated probe aFGF2 – biochemical, small-molecule microarray, fluorescence 635/667, stem cell growth factor project, primary screen (AID 1067); conditions: higher = more signal;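 note: measures binding of biotinylated aFGF2 protein to printed compounds on slides; z-score merges feature fluorescence and signal-to-noise across triplicate slides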
# [4] = small molecules captured by biotinylated probe aFGF10 – biochemical, small-molecule microarray, fluorescence 635/667, stem cell growth factor project, primary screen (AID 1071); conditions: higher = more signal;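 note: score merges 667 nm spot intensity and signal to noise from triplicate slides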
# [5] = molecular target: Neurogenic locus notch homolog protein 2 (Homo sapiens) (UniProt Q04721); experiment: small molecules binding Notch2 protein – biochemical, small-molecule microarray, 635 nm fluorescence, stem cell growth factors, primary screen (AID 1073); conditions: higher = more signal
# [6] = molecular target: Pro-neuregulin-1, membrane-bound isoform (Homo sapiens) (UniProt Q02297); experiment: small molecules binding neuregulin-1 protein – biochemical, small-molecule microarray, fluorescence 635/667, psychiatric disease protein project, primary screen (AID 1075); conditions: NRG1 binding, 635 nm fluorescence, higher = more signal;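 note: score combines 667 nm spot fluorescence with signal to noise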
# Pro-neuregulin-1, membrane-bound isoform (Homo sapiens), sequence (Q02297 whole entry, looked up, the tested form may be a part, canonical isoform): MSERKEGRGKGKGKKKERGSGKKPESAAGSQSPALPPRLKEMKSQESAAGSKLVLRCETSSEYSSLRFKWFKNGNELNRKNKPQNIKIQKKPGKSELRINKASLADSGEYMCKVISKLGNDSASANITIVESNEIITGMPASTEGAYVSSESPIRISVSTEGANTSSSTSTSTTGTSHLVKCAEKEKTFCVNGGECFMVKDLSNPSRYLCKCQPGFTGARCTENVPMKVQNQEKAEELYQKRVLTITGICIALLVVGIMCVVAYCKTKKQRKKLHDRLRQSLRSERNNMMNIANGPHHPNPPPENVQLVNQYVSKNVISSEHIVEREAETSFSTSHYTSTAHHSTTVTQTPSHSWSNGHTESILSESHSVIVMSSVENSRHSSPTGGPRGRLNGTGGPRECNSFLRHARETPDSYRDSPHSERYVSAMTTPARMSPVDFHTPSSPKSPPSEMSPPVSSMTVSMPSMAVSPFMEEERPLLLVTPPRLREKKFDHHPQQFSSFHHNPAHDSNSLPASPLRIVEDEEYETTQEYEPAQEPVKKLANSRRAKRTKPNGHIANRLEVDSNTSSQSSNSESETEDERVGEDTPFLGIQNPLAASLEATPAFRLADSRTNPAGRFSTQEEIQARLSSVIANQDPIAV
# [7] = system: Neuregulin-1 EGF-like domain; experiment: small molecules binding NRG1 EGF domain – biochemical, small-molecule microarray, 635 nm fluorescence, primary screen (AID 1081); conditions: higher = more signal;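 note: binding of the protein to compounds printed on small-molecule microarray slides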
# [8] = FRG1 expression reporter modulators in myotubes – cell-based, C2C12 myotubes, firefly/Renilla luciferase, luminescence, FRG1 inhibition for FSHD, primary screen (AID 1084); conditions: FRG1 promoter luciferase, higher = more signal, called active from +8 up or from −8 down
# [9] = small molecules captured by biotinylated probe aFST – biochemical, small-molecule microarray, fluorescence 635/667, stem cell growth factor project, primary screen (AID 1086); conditions: higher = more signal;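 note: score merges 667 nm fluorescence with signal-to-noise of each printed compound spot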
# [10] = binders of probe aHhip on microarray, primary screen, stem cell growth factor project, biochemical, small-molecule microarray, fluorescence 635/667 (AID 1087); conditions: higher = more signal;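 note: score merges spot fluorescence at 667nm with spot signal to noise ratio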
# [11] = system: PRMT1 (protein arginine N-methyltransferase 1); experiment: small molecules binding arginine methyltransferase PRMT1 – biochemical, small-molecule microarray, 635 nm fluorescence, primary screen (AID 1088); conditions: higher = more signal;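 note: binding of Prmt1 protein to compounds spotted on small-molecule microarray slides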
# [12] = growth effects on S. cerevisiae YJM789 – YJM789 clinical isolate, OD600, 24 h, basal, primary screen (AID 1089); conditions: higher = more signal, called active from +8 up or from −8 down;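 note: growth of clinical yeast isolate S. cerevisiae YJM 789 seeded 1000 cells per well; test concentration not given here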
# [13] = S. pombe growth modifiers, basal conditions – strain 972, OD600, 24 h, no modulator, primary screen (AID 1090);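 note: basal condition with compound alone and no growth modifier present; test concentration not given here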; conditions: S. pombe 972 growth, higher = more signal, called active from +8 up or from −8 down
# [14] = budding yeast growth modifiers under rapamycin – strain BY4716, OD600, 96 h, primary screen (AID 1091); note: test concentration not given here; conditions: S. cerevisiae BY4716 + rapamycin, higher = more signal, called active from +8 up or from −8 down
# [15] = molecular target: Torsin-1A-interacting protein 2 (Homo sapiens) (UniProt Q8NFQ8); experiment: small molecules binding lysate-expressed LULL1 – cell lysate, human LULL1 lysate, 635/667 nm fluorescence, primary screen (AID 1092); conditions: small-molecule microarray, hLULL1 lysate binding, 635 nm fluorescence; higher = more signal;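 note: probe is lysate of COS7 cells overexpressing human LULL1; score merges per-feature 667 nm fluorescence with signal-to-noise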
# Torsin-1A-interacting protein 2 (Homo sapiens), sequence (Q8NFQ8 whole entry, looked up): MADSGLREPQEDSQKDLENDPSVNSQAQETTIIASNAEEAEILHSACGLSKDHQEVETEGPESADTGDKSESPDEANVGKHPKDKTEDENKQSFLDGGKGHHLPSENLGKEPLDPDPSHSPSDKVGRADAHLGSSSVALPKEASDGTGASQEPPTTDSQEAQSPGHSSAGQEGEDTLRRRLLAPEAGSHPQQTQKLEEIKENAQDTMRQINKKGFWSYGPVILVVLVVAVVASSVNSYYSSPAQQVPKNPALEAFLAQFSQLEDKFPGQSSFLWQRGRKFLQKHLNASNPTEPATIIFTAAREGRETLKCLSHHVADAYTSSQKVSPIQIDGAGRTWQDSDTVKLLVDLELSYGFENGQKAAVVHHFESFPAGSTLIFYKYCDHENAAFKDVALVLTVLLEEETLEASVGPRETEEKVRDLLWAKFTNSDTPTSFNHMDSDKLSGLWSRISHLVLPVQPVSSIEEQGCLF
# [16] = optical density change of DRC41 E. coli – strain DRC41, OD650, 24 h, E. coli filamentation project, primary screen (AID 1093);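 note: MC1000 strain lacking acrAB efflux and sulA so SOS filamentation is blocked; test concentration not given here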; conditions: E. coli DRC41 growth, higher = more signal, called active from +8 up or from −8 down
# [17] = probe aLefty2 binding to arrayed compounds – biochemical, biotinylated probe, 635/667 nm fluorescence, primary screen (AID 1094); conditions: small-molecule microarray, higher = more signal;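 note: score merges spot fluorescence near 667 nm with spot signal-to-noise ratio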
# [18] = system: Noggin (protein binding on small-molecule microarray); experiment: small molecules binding Noggin protein – biochemical, 635/667 nm fluorescence, primary screen (AID 1095); conditions: 635 nm fluorescence, higher = more signal;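 note: score merges 667 nm feature fluorescence with signal to noise over triplicate slides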
# [19] = molecular target: Neurogenic locus notch homolog protein 3 (Homo sapiens) (UniProt Q9UM47); experiment: small molecules binding NOTCH3 protein – biochemical, 635/667 nm fluorescence, primary screen (AID 1096); conditions: small-molecule microarray, 635 nm fluorescence, higher = more signal
# Neurogenic locus notch homolog protein 3 (Homo sapiens), sequence (Q9UM47 whole entry, looked up): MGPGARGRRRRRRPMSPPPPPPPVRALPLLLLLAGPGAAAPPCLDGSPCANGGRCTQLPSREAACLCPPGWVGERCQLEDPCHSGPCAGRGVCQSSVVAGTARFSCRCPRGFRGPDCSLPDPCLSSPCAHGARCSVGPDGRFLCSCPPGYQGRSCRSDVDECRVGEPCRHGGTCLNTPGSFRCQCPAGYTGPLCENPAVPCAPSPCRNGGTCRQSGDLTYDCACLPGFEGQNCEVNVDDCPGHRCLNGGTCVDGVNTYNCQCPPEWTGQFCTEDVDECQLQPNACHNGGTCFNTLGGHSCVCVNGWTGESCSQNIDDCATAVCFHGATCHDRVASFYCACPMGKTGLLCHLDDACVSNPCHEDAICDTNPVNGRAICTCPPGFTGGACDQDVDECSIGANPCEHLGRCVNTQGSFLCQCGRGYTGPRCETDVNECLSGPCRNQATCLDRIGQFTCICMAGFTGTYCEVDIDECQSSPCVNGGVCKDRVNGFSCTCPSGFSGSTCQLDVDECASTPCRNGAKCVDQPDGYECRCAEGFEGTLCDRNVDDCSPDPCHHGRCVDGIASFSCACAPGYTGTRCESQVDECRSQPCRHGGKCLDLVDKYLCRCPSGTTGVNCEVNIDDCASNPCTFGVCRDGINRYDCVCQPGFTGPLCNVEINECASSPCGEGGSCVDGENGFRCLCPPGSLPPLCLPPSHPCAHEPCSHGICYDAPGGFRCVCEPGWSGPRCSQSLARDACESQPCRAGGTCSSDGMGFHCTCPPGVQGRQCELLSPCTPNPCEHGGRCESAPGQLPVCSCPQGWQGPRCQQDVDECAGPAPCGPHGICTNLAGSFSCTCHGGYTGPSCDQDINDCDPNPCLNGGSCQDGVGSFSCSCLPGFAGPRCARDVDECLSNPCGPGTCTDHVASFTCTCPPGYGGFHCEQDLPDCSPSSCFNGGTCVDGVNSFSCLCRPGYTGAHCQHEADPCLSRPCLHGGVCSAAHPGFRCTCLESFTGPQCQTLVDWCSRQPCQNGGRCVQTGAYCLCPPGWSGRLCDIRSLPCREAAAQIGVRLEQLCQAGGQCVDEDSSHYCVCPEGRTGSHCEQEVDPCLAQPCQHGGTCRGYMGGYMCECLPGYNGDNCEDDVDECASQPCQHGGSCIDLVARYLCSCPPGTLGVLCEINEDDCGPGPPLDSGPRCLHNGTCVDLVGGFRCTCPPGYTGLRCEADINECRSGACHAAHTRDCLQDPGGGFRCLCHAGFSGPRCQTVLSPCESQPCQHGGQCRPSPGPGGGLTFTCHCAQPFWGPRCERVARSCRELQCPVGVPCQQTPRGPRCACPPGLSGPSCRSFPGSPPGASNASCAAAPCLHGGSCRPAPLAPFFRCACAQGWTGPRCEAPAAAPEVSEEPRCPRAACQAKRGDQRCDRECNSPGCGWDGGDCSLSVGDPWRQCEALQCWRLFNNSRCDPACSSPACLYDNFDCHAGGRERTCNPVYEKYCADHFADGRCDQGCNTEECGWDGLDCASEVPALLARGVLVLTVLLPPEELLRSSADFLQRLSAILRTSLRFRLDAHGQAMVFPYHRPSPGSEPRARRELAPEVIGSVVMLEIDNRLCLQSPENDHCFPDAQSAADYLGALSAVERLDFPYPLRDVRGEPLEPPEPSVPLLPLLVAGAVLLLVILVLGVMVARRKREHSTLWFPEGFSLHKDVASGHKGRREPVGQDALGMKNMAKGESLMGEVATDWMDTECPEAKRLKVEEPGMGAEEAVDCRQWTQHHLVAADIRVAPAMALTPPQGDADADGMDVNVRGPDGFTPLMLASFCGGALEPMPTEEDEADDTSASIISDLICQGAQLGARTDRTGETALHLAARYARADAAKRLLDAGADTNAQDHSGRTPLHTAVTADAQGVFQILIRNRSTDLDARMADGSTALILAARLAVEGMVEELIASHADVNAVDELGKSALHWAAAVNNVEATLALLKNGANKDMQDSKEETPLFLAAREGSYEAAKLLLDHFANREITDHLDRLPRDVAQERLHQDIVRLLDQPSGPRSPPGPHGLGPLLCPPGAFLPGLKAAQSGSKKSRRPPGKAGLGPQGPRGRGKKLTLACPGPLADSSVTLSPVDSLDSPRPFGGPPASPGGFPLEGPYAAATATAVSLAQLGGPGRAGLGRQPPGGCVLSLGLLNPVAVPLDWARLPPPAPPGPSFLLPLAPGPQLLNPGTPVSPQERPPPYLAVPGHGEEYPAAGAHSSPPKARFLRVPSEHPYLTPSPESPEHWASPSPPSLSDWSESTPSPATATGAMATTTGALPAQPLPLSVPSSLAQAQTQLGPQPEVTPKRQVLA
# [20] = probe aEGFR binding to arrayed compounds – biochemical, biotinylated probe, 635/667 nm fluorescence, primary screen (AID 1097); conditions: small-molecule microarray, higher = more signal;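 note: probe is a biotinylated anti-EGFR antibody binding compounds printed on slides; score combines fluorescence near 667 nm and signal to noise of each spot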
SMILES,composite z-score [1],composite z-score [2],composite z-score [3],composite z-score [4],composite z-score [5],composite z-score [6],composite z-score [7],z-score [8],composite z-score [9],composite z-score [10],composite z-score [11],z-score [12],z-score [13],z-score [14],composite z-score [15],z-score [16],composite z-score [17],composite z-score [18],composite z-score [19],composite z-score [20]
O=C1C[C@@](C(=O)O)(c2ccc([N+](=O)[O-])cc2)[C@@H](c2ccc(CO)cc2I)N1C1CCCCC1,0.0508,0.0298,-0.0256,0.798,1.11,1.39,0.94,-1.26 (inactive),0.797,0.12,0.222,-1.09 (inactive),-6.54 (inactive),0.173 (inactive),2.54,2.15 (inactive),0.0539,0.373,1.06,-0.0828
COC(=O)[C@@]1(Cc2ccc(OC)cc2)[C@H]2c3cc(C(=O)N(C)C)n(Cc4ccc(OC)c(OC)c4)c3C[C@H]2CN1C(=O)c1ccccc1,0.42,0.796,-0.0824,0.336,1.73,1.86,1.28,0.889 (inactive),1.39,0.525,1.58,1.04 (inactive),2.35 (inactive),4.24 (inactive),3.65,-0.841 (inactive),0.401,-0.356,1.03,0.288
COCCCNC(=O)[C@@]1(C)c2ccccc2C(=O)N(Cc2ccccc2)[C@H]1c1ccc(CO)cc1,0.235,0.0748,-0.173,-0.979,-1.19,1.88,1.5,-1.24 (inactive),-0.353,-0.147,1.46,-0.21 (inactive),-1.31 (inactive),-0.0048 (inactive),3.43,-0.336 (inactive),-0.11,-0.694,0.0118,-0.168
C=C(CCCC)C(=O)CC[C@H](OC(C)=O)c1ccc(CO)o1,-0.282,0.0494,-0.0985,-0.0414,-0.366,-0.119,0.798,-0.463 (inactive),-0.402,-0.0994,1.47,1.04 (inactive),-1.43 (inactive),-0.181 (inactive),0.616,1.38 (inactive),-0.0339,0.53,0.137,-0.182
CN1C(=O)C2C=CC(C(O)c3ccccc3)N(NC(=O)OC(C)(C)C)C2C1=O (stereo not given),-0.366,0.583,0.0728,0.268,1.34,0.871,0.792,1.82 (inactive),0.868,-0.0645,0.408,0.382 (inactive),1.52 (inactive),1.45 (inactive),2.93,-0.828 (inactive),0.0875,-0.201,0.497,0.0182
C=CC[C@]1(C(=O)NCCN2CCOCC2)N=C(c2ccc(OCCCO)cc2)O[C@H]1c1ccccc1N=[N+]=[N-],1.13,0.562,0.178,0.32,0.832,1.56,1.14,1.98 (inactive),1.08,0.176,1.58,-0.941 (inactive),-1.41 (inactive),-0.523 (inactive),3,1.74 (inactive),0.432,0.0879,0.991,0.509
NC(=O)[C@]1(Cc2ccccc2)N=C(c2ccc(OCCCO)cc2)O[C@@H]1c1ccccc1,0.207,-0.911,0.0121,0.161,1.15,1.59,1.12,-0.573 (inactive),0.503,-0.214,0.588,-0.94 (inactive),-1.17 (inactive),-0.314 (inactive),3.54,-0.351 (inactive),0.0781,-0.165,0.658,0.0182
CCCC[C@H]1OB(O)C[C@H]2C1=C(COc1ccccc1)C[C@H]1C(=O)N(Cc3ccccc3)C(=O)[C@H]12,-0.331,-0.413,-0.0434,0.418,0.0238,0.117,1.07,0.132 (inactive),-0.0344,0.0623,0.385,-1.87 (inactive),-1.54 (inactive),-1.6 (inactive),1.33,0.194 (inactive),-0.121,1.51,0.862,-0.0828
O=P(NCC1(CC2(c3ccccc3)CO2)CC1)(c1ccccc1)c1ccccc1 (stereo not given),0.565,-0.856,0.218,0.315,-0.401,1.06,0.619,-1.59 (inactive),-0.0087,0.275,-0.878,-0.468 (inactive),1.08 (inactive),0.236 (inactive),3.14,0.31 (inactive),-0.132,-1.44,-1.19,-0.207
COC(=O)[C@@]1(Cc2ccc(OC)cc2)[C@H]2c3cc(C(=O)N4CCCC4)n(C[C@H](O)CO)c3C[C@H]2CN1C(=O)c1ccccc1,0.288,-0.0909,0.198,0.673,1.13,1.17,0.531,1.13 (inactive),0.488,0.0749,-0.448,0.659 (inactive),1.13 (inactive),0.454 (inactive),2.4,-0.0765 (inactive),0.0069,-0.533,0.355,-0.175
